Hit rate of the full screen: of about 350,000 compounds, about 2,100 (0.6%) were called active. The list comes from a sample in which actives are over-represented; it also holds similar structures and randomly drawn compounds. Unmarked numbers belong to inactive results.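 Rule for the calls: active = inhibition of the ligand-induced calcium signal above about 50% at the single tested concentration (limit read from the data); inactive = the rest.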
Test: antagonists of CRF-BP/CRF-R2 complex, primary screen, cell-based, HEK293, calcium dye fluorescence, uHTS (AID 588475)
Conditions: CRF-induced calcium fluorescence, at 11.8 µM, hits give high values

Going from `CCOC(=O)CN1CCC(c2ccccc2)CC1` to `CC1CC(C)CN(C(=O)CCNC(=O)Cn2cnc3ccccc3c2=O)C1` (configuration not stated), the inhibition falls from -2.05% to -2.21%.

Going from `COc1ccccc1C1=CC(=O)CCC1` to `COc1ccc(/C=C2/CCCc3ccccc3C2=O)cc1`, the inhibition falls from 9.84% to 4.03%.

Going from `c1ccc(CCN2CN=C(Nc3nc4ccccc4o3)NC2)cc1` to `Cc1ccccc1N1CCN(Cc2nc(Cc3ccccc3F)no2)CC1`, the inhibition falls from 13.5% to 10.3%.

Going from `CCc1ccc(N2CC(C(=O)N3CCCCCC3)CC2=O)cc1` (configuration not stated) to `CC1CC(C)CN(C(=O)C2CC(=O)N(c3ccc(F)cc3)C2)C1` (configuration not stated), the inhibition rises from -21.4% to -0.72%.

First: CCCOc1cccc(C(=O)Nc2nnn(CCC)n2)c1
Second: CCCC(O)(CCC)C(=O)NN(C(=O)CCl)c1cccc(C)c1
The inhibition of the first is lower: -20.2% for the first, 4.46% for the second.

Going from `CCCCCCNC(=O)O[C@]12C[C@@H](C(=O)OC)[C@@H](C(=O)OC)C[C@@]1(O)CN(S(=O)(=O)c1ccc(C)cc1)C2` to `COCCCNC(=O)C1CCC(CNS(=O)(=O)c2ccc(OC)cc2)CC1` (configuration not stated), the inhibition rises from -0.13% to 5.65%.

Compared with `CCOc1ccc(NC(=O)CCC(=O)NNC(=O)NC2CCCCC2)cc1`, `CC(=O)c1cccc(-n2nnnc2SCC(=O)NNC(=O)C2CCCCC2)c1` is higher in inhibition: 9.93% for the first, 12.7% for the second.

Compared with `CC1CCN(C(=S)NC2CC3CCC2C3)CC1` (configuration not stated), `COc1ccc(CC(NC(C)=O)C(=O)NC2CCN(C(=O)c3ccc(Cl)cc3)CC2)cc1` (configuration not stated) is lower in inhibition: 18.3% for the first, 13.1% for the second.

Going from `CCc1nnc(NC(=O)CSc2nc(SC)ns2)s1` to `CSc1nnc(NC(=O)c2nc(S(=O)(=O)Cc3ccc(C)cc3)ncc2Cl)s1`, the inhibition rises from -5.79% to 25.7%.

First: O=C(O)C1=C(C(=O)O)C2CCC1C2
Second: O=C(NNC(=O)c1ccccc1O)c1ccccc1O
The inhibition of the first is lower: 17.1% for the first, 24.2% for the second.

First: COc1cc(CNCc2cccs2)cc(Br)c1OC
Second: COc1ccc(Cl)cc1C(=O)OCC(=O)NCc1cccs1
The inhibition of the first is higher: 4.12% for the first, -4.93% for the second.

Compared with `COc1ccc(CCNC(=O)COC(=O)c2ncc(Cl)c(Cl)c2Cl)cc1OC`, `COc1ccc(C(=O)NC(=S)Nc2ccc(Cl)cn2)cc1OC` is lower in inhibition: -0.24% for the first, -25.3% for the second.

Going from `Cc1cc(C)c(C#N)c(SCS(=O)c2ccc(C(C)(C)C)cc2)n1` (configuration not stated) to `Cc1cc(C)nc(NC2=NCC(=O)N2c2ccc(Cl)cc2)n1`, the inhibition rises from 1.43% to 10.7%.

Compared with `CC1C(=O)Nc2ccccc2N1C(=O)c1ccc(F)cc1F` (configuration not stated), `CC1=CC(=C(C#N)c2nc3ccccc3s2)C=C(C)N1c1ccc(F)cc1F` is lower in inhibition: 16% for the first, -130% for the second.

First: O=C(COC(=O)c1ccc(O)cc1O)NC(=O)c1ccccc1
Second: Cc1c(Br)ccc(NC(=O)COc2ccccc2C(N)=O)c1C
The inhibition of the first is lower: -7.02% for the first, -2.05% for the second.

Going from `Cc1onc(-c2c(F)cccc2Cl)c1C(=O)N(C)CC(=O)Nc1cccc(F)c1` to `O=C(CSc1nnc(CNC(=O)c2ccc(F)cc2)o1)Nc1ccc2c(c1)OCO2`, the inhibition falls from 5.08% to -5.95%.

Compared with `Cc1cccc(N2Cc3ccccc3C2=NC(=O)c2ccc(Cl)nc2)c1`, `Cc1cccc(NC(=O)c2nc(S(=O)(=O)Cc3ccccc3)ncc2Cl)c1` is higher in inhibition: -4.54% for the first, 45.5% for the second.

First: CN1CCN(C2=NCCO2)CC1
Second: CN1CCN(C(=O)c2cnn(-c3ccccc3)c2NC(=O)c2ccc([N+](=O)[O-])cc2)CC1
The inhibition of the first is lower: 0.22% for the first, 1.78% for the second.

Going from `O=C1/C(=C/c2cccs2)CCc2ccccc21` to `COC(=O)c1ccc(/C=C2/C(=O)Oc3ccccc32)cc1`, the inhibition rises from -1.09% to 1.02%.

First: COC(=O)[C@]1(Cc2ccccc2)N[C@H](CN(C)S(=O)(=O)c2ccc(OC(F)(F)F)cc2)[C@@H]2C(=O)N(Cc3ccccc3)C(=O)[C@@H]21
Second: CN(C)c1ccc(/C=C2\NC(=S)N(Cc3ccccc3)C2=O)cc1
The inhibition of the first is higher: -0.07% for the first, -149% for the second.

Compared with `O=C(O)C(NS(=O)(=O)c1cccc2nsnc12)c1ccccc1` (configuration not stated), `O=S(=O)(NCc1ccc2c(c1)OCO2)c1cccc2nsnc12` is lower in inhibition: 8.07% for the first, -14.6% for the second.

Going from `Cc1cc(C)cc(C(=O)NC(CC(N)=O)c2ccc(N3CCC(N4CCCCC4)CC3)c([N+](=O)[O-])c2)c1` (configuration not stated) to `CCn1cc(/C=C(\NC(=O)c2cc(OC)c(OC)c(OC)c2)C(=O)N2CCN(C)CC2)c2ccccc21`, the inhibition falls from 14.9% to -8.31%.

First: O=C(NCC(F)(F)F)c1ccc(S(=O)(=O)NCCc2ccc3c(c2)OCCO3)cc1
Second: O=C(NNS(=O)(=O)c1ccc(F)cc1)c1ccc([N+](=O)[O-])cc1Cl
The inhibition of the first is higher: 2.25% for the first, 0.78% for the second.

Compared with `CC1=C(C(N)=O)C(c2sccc2C)n2nnnc2N1` (configuration not stated), `CCNC(=O)CC1C(=O)N(c2ccc(F)cc2)C(=O)N1CCc1sccc1C` (configuration not stated) is higher in inhibition: -23.7% for the first, 3.16% for the second.

First: CCOCC(=O)Nc1ncc(S(=O)(=O)c2ccc([N+](=O)[O-])cc2)s1
Second: COc1ccc(C(=O)NCCNc2ccc([N+](=O)[O-])cn2)cc1
The inhibition of the first is lower: -6.17% for the first, 3.69% for the second.

First: COc1ccc(CCn2c(NN=C3CCCC3)nc3c2c(=O)[nH]c(=O)n3C)cc1
Second: CCCCn1c(N)c(N(CCC(C)C)C(=O)COC(=O)c2ccc(CC)cc2)c(=O)[nH]c1=O
The inhibition of the first is higher: -0.67% for the first, -14.7% for the second.

Compared with `CCn1nc(C)c(NC(=O)/C=C/c2ccc(OC)c(COc3ccc(Br)cc3)c2)c1C`, `COc1ccc(OC)c(S(=O)(=O)Nc2c(C)nn(C)c2C)c1` is lower in inhibition: 30.8% for the first, 6.33% for the second.

Going from `Cc1cc(OC(=O)c2ccc(Cl)cc2)cc(=O)n1C` to `CN(C)C(=O)c1nc2ccc(Cl)cn2c1CNCc1cccc(OC(F)(F)F)c1`, the inhibition rises from 11.4% to 21%.

Compared with `FC(F)(F)c1cc(-c2ccco2)nc(NCc2ccc(Cl)cc2)n1`, `Cc1nc(C)c2c(c1C(F)(F)F)-c1ccccc1C2(F)F` is higher in inhibition: -24.6% for the first, -1.72% for the second.

Going from `COc1ccc(/C=C2\SC(=S)N(CCC(=O)N3CCOCC3)C2=O)cc1OC` to `O=C1/C(=C/c2ccc(F)cc2)SC(=S)N1CCCC(=O)N1CCCCC1CCO` (configuration not stated), the inhibition falls from -7.34% to -17.3%.

Going from `O=C(c1ccc(-n2cnnn2)cc1)N1CCN(C(c2ccccc2)c2ccccc2)CC1` to `c1ccc(C(=NNc2nc3ccccc3s2)c2ccccn2)cc1`, the inhibition falls from 14.7% to -36.8%.

First: CCc1ccc(NC(=O)CC2C(=O)NCCN2C(=S)Nc2ccccc2)cc1 (configuration not stated)
Second: CC1Cc2ccccc2N1C(=O)Cn1cnc2ccccc2c1=O (configuration not stated)
The inhibition of the first is lower: -42.6% for the first, 0.2% for the second.

First: O=C(O)CC/C(=C\c1cc2c(cc1Br)OCO2)c1nc2ccccc2s1
Second: O=C(N/N=C/c1cc(Br)c(O)c([N+](=O)[O-])c1)C(O)(c1ccccc1)c1ccccc1
The inhibition of the first is higher: 8.13% for the first, 4.64% for the second.

First: Cc1cc([N+](=O)[O-])ccc1NS(=O)(=O)c1ccccc1
Second: Cn1nc(-c2ccccc2)c2cc([N+](=O)[O-])ccc21
The inhibition of the first is higher: 17.8% for the first, -1.55% for the second.

Going from `COC(C[C@@H](O)C[C@H](O)[C@H](C)OCc1ccccc1)OC` to `C=C(C)CNC(=S)N/N=C/c1ccccc1OCC(=O)O`, the inhibition falls from 10.3% to -10.5%.

Compared with `Cc1nn(C(=O)c2ccoc2C)c(N)c1-c1ccccc1`, `C/C(=N/NC(=O)CSc1ccccn1)c1ccc([N+](=O)[O-])cc1` is lower in inhibition: 4.6% for the first, 1.41% for the second.

Going from `COc1ccc(Br)cc1/C=N/Nc1ccc(S(=O)(=O)Nc2ccccc2C(=O)O)cc1[N+](=O)[O-]` to `CC(CO)(CO)NC(=O)c1ccc(=O)[nH]n1`, the inhibition falls from 14.6% to 2.66%.

For `CCOC(=O)Cn1c2c(c(-c3ccccc3OC)cc1=O)CCCC2`, the inhibition was 57.5% (active).
With `O=C(C1CC(=O)N(c2ccc(Br)cc2)C1)N1CCCC1` (configuration not stated) the inhibition was 76.7% (active).
In the case of `CCc1nnc(NC(=O)CSc2nnnn2-c2cccc(C(C)=O)c2)s1`, the inhibition is reported as 54.4% (active).
In the case of `COc1cc(CC(=O)NCc2cccs2)cc(OC)c1OC`, the inhibition is reported as 63.8% (active).
In the case of `COC(=O)c1ccc(OC(=O)c2nn(C)cc2Cl)c(OC)c1`, the inhibition is reported as 90.2% (active).
With `O=C(NNc1c2ccccc2nc2ccccc12)c1cc2ccccc2cc1O` the inhibition was 53.2% (active).
For `COc1ccc(/C=C2\CCc3ccccc3C2=O)c(OC)c1OC`, the inhibition was 89.8% (active).
In the case of `CN(C)c1ccc(C=C2C(=O)OC3(CCCC3)OC2=O)cc1`, the inhibition is reported as 66.8% (active).
With `COC(=O)C(NC(=O)c1ccc(OC)cc1)(Nc1ncc(S(=O)(=O)c2ccc([N+](=O)[O-])cc2)s1)C(F)(F)F` (configuration not stated) the inhibition was 72.6% (active).
In the case of `COc1ccc(/C=C/C(=O)Nc2c(C)nn(C)c2C)cc1COc1ccc(Br)cc1`, the inhibition is reported as 60.5% (active).
For `Cc1cccc(CS(=O)(=O)c2ncc(Cl)c(C(=O)Nc3ccc(F)cc3)n2)c1`, the inhibition was 52.3% (active).
In the case of `C=CCOc1ccc(/C=C2\SC(=S)N(CCC(=O)O)C2=O)cc1`, the inhibition is reported as 53.9% (active).
With `N#C/C(=C(/O)Cc1cccc2ccccc12)c1nc2ccccc2s1` the inhibition was 60.4% (active).
In the case of `CCOC(=O)N1CCN(C(=O)Cn2cnc3ccccc3c2=O)CC1`, the inhibition is reported as 72.2% (active).
With `O=[N+]([O-])c1ccc(NS(=O)(=O)c2ccccc2)c(Cl)c1` the inhibition was 55.9% (active).
In the case of `O=[N+]([O-])c1cc(Br)c(O)c(/C=N/Nc2nc3ccccc3s2)c1`, the inhibition is reported as 67.2% (active).
In the case of `Cc1nn(-c2ccc([N+](=O)[O-])cc2)c(N)c1-c1ccccc1`, the inhibition is reported as 51.6% (active).
For `Cc1ccc(NS(=O)(=O)c2ccc(N/N=C/c3ccccc3OCC(=O)O)c([N+](=O)[O-])c2)c(C)c1`, the inhibition was 63.5% (active).
